Screens as filed in PubChem.
Yeast superoxide: lowers age-related superoxide in aged yeast cells | S. cerevisiae aged cells, superoxide DHE fluorescence; hits give low values | superoxide response (% of plate mean), % at 10 µM | 0.18% of 330,000 active | AID 2690;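 active means superoxide response under a set limit, about three screen SD below normal, cut at about 65% in these data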;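 further: yeast aged for seven days with compound at 30 °C before DHE staining; 100% = average MFI of all compound-treated wells on the plate with controls excluded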
HIF activator: HIF pathway transcriptional activation. 0.32% of 300,000 active. activation, % at 7.5 µM (by protocol). U2OS HRE-luciferase reporter, luminescence; normalized: DMSO 0%, desferrioxamine 100%;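 active means mean activation of at least 10% of the iron chelator positive control signal, with at least half of replicates also reaching 10%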
PLCb3 inh: blocks human PLC-beta3 enzyme activity. Purified PLC-beta3, fluorogenic substrate, fluorescence. inhibition, % at 12.2 µM. 0.18% of 370,000 active. AID 720704; in the data active means inhibition above about 11%;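 further: 0% = median of compound wells on plate and 100% = full blocker control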
AHR activator: human AHR activation; P35869; AHR-responsive luciferase reporter cells, luminescence; activation, % at 5 µM; 2.5% of 320,000 active; AID 2796; in the data active means activation above about 47%;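 further: 0% = vehicle wells and 100% = reference agonist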
sPLA2-III inh: Blocks human group III sPLA2 activity | Q9NZ20 | QFRET BODIPY PC-A2 liposome hydrolysis, fluorescence | inhibition, % at 12.2 µM | 0.56% of 370,000 active | AID 743126;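 active means inhibition above mean plus 3 SD of compounds lying within the high and low control bounds, cut at about 19% in these data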;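 further: 0% = median of test compound wells and 100% = no enzyme DMSO wells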
PLC-gamma1 inh: blocks human PLC-gamma1 enzyme activity; 0.84% of 370,000 active; AID 720700; purified PLC-gamma1, fluorogenic substrate, fluorescence; inhibition, % at 12.2 µM; P19174
PLCgamma1 ctr: counter-screen for PLC-beta3 inhibitors: inhibitors of human PLC-gamma1. shares compounds with PLC-gamma1 inh. purified PLC-gamma1, fluorogenic substrate, fluorescence. inhibition, % at 12.3 µM. 3.1% of 3,300 active. AID 743258
PLCb3 confirm: confirmation of human PLC-beta3 inhibitors; inhibition, % at 12.3 µM; shares compounds with PLC-gamma1 inh; purified PLC-beta3, fluorogenic substrate fluorescence; 1% of 3,300 active; AID 743261; in the data active means inhibition above about 11%
Numbers without * were called inactive; x = no result given. A selection: hits, their analogues and other compounds. The true share with any hit is near 3.9%. Unless noted, no stated cut-off is given here; in the data, active means inhibition above about 9.5%; inactive means the rest.

SMILES	Yeast superoxide	HIF activator	PLCb3 inh	AHR activator	sPLA2-III inh	PLC-gamma1 inh	PLCgamma1 ctr	PLCb3 confirm
COc1ccc(C(=O)Nc2ccc(S(=O)(=O)N3CCCCC3C)cc2)c(OC)c1OC (stereo not given)	108	0	12*	0	-15	10*	3	-1
O=C(CN1C(=O)NC2(CCCCCC2)C1=O)c1cccs1	104	x	-5	1	4	3	x	x
Cc1nc(Oc2ccccc2)c2ccccc2n1	102	0	1	1	10	5	x	x
S=c1[nH]c2ccccc2n2cccc12	117	-1	-30	14	12	-22	x	x
C=CC[C@H]1c2ccccc2[C@H]2N3N=Cc4ccccc4[C@H]3[C@H](CCCC)C(=O)N2N1C(=O)NCc1ccccc1	x	x	3	x	4	0	x	x
CC1CCN(S(=O)(=O)N2CCC(C(=O)NC(C)c3ccccc3)CC2)CC1 (stereo not given)	x	x	-1	x	5	0	x	x
O=C(NC1CCCCC1)C(c1ccc2ncccc2c1)N(Cc1ccc2c(c1)OCO2)C(=O)c1cccs1 (stereo not given)	99	0	0	0	1	9.6*	-6	-2
Cc1ccc(C(=O)Nc2ccccc2C(=O)N2CCCCCC2)cc1	97	0	8	1	-2	10*	-8	-6
CC(=O)N1CCCN(S(=O)(=O)c2ccc3c(c2)c(=O)n(C)c(=O)n3C)CC1	x	x	-6	x	4	2	x	x
CC(C)(C)c1ccc(S(=O)(=O)Nc2ccc(C(O)(C(F)(F)F)C(F)(F)F)cc2)cc1	x	x	6	x	-110	13*	-3	-8
CCOC(=O)C1(CCOc2ccccc2)CCN(Cc2ccc(OC)c(O)c2)CC1	93	-59	9	3	-9	10*	-7	-2
CC(O)(c1cccc(F)c1)c1nc(-c2cccc(F)c2)cs1 (stereo not given)	x	x	-3	x	-5	11*	-2	0
Cc1ccc(F)cc1NC(=O)COC(=O)C1CCN(c2ccc(C(F)(F)F)cn2)CC1	100	0	-7	4	-11	-5	x	x
Cc1cccc(NC(=O)N2CCCC2C(=O)Nc2ccccc2)c1 (stereo not given)	91	0	7	-1	9	13*	-4	-4
COc1ccc(NC(=O)CCN2CCCCCC2)cc1	97	-1	-1	5	-4	11*	-3	-3
Cc1ccc(NC(=O)C2C3CC4OC(=O)C2C4C3)cc1Cl (stereo not given)	95	x	5	9	0	9.6*	-6	-6
COc1ccc(N2CCN(C3CCCN(C(=O)CN4CCCC4=O)C3)CC2)cc1 (stereo not given)	108	0	-7	0	11	9.8*	-5	-4
O=C(CCc1ccccc1)NCC1OCCc2ccccc21 (stereo not given)	95	0	-5	-2	3	0	x	x
CCCOc1nccc2c1n(C)c(=O)n2C	x	x	3	x	2	0	x	x
CC(C)c1ccc(-n2nnnc2SCc2nc(N)nc(N)n2)cc1	x	x	-4	x	-3	-2	x	x
CCOC(=O)CNC(=O)C(Cc1ccc2c(c1)OCO2)NC(C)=O (stereo not given)	x	x	0	x	1	2	x	x
CCCCOc1ccc(C(=O)NC2CCCCN(C(C)C)C2=O)cc1 (stereo not given)	x	x	-1	x	3	-1	x	x
COCc1cc(C)nc2sc(C(=O)Nc3ccc(C(=O)OC)cc3)c(N)c12	107	1	-204	1	-5	-150	x	x
O=C1OCCC1(c1ccccc1)c1ccccc1	x	x	-3	x	-12	3	x	x
COc1ccccc1NC(=O)CNC(c1ccccc1)c1ccccc1	96	1	-3	0	3	13*	-3	-7
SMILES	Yeast superoxide	HIF activator	PLCb3 inh	AHR activator	sPLA2-III inh	PLC-gamma1 inh	PLCgamma1 ctr	PLCb3 confirm
CC(C)CC(N)c1csc(NC(=O)c2cc(C(C)(C)C)nn2Cc2ccccc2)n1 (stereo not given)	x	x	5	x	12	16*	-3	-1
CCc1ccccc1NC(=O)CN1CCN(C(=O)CNC(=O)c2ccc(N3CCCC3=O)cc2)CC1	86	x	-4	1	-7	12*	-4	2
COc1cc(CNC(C)C23CC4CC(CC(C4)C2)C3)cc(OC)c1OC (stereo not given)	100	1	-3	x	-13	0	x	x
CCC(C(=O)NCCCN1CCN(C)CC1)n1nc(C)c2sc3ccccc3c2c1=O (stereo not given)	72	1	-13	1	8	9.6*	-3	-4
COc1ccc(S(=O)(=O)N2CCOCC2)cc1C(=O)Nc1cccc(C(=O)NC2CC2)c1	x	x	-2	x	10	0	x	x
CCOc1ccccc1NC(=O)c1cccc(NC2=NC3CS(=O)(=O)CC3S2)c1 (stereo not given)	117	0	7	6	10	13*	-1	2
N#CC(c1ccc(Cl)cc1)c1ccc(Cl)nn1 (stereo not given)	100	0	12*	-1	11	8	-4	-1
Cc1ccc(N/N=C(\C#N)C(N)=S)cc1C	96	1	-5	5	0	1	x	x
C/C(CC(=O)NC1CCCC1)=N\NC(=O)c1ccc([N+](=O)[O-])c(Cl)c1	100	x	8	1	-3	14*	-6	-3
Cc1ccc(S(=O)(=O)N2CCOCC2)cc1NC(=O)CNCC1CCCCC1	99	-1	5	-2	-4	10*	-5	-1
CC(C)CNC(=O)c1cc(-c2ccco2)on1	109	5	-1	1	3	3	x	x
CS(=O)(=O)N1CCN(c2ccc(NC(=O)C(c3ccccc3)c3ccccc3)cc2)CC1	91	x	6	0	-33	9.6*	-7	-5
C=CCOC(=O)N[C@@H](c1coc2ccccc2c1=O)[C@@H](C)/C=C/CC(=O)OC	x	x	-5	x	2	-4	x	x
COCCCNC(=O)CS(=O)Cc1nc(-c2cccc(OC)c2)oc1C (stereo not given)	119	0	4	0	1	66*	-4	-2
CC1=NN(Cc2ccccc2)C(=O)C1	87	-1	7	1	-1	13*	-5	-3
Cc1cc(=O)[nH]c(SCC(=O)Nc2ccc(C)c(S(=O)(=O)N3CCCCC3)c2)n1	91	0	-2	0	-10	12*	-3	-1
CC1CCCCN1C(=O)C(Cc1ccccc1)N1C(=O)C2CCCCC2C1=O (stereo not given)	106	0	11*	-2	-1	11*	-3	-3
O=C(Nc1cccnc1)c1ccc(COc2cc(Cl)ccc2Cl)o1	102	1	-2	19	-27	0	x	x
